Screening data deposited in PubChem by National Center for Advancing Translational Sciences (NCATS).
OvCa metastasis – inhibitors of ovarian cancer cell adhesion and invasion in omental model; SKOV3ip1-GFP adhesion/invasion on 3D omental model, fluorescence; Potency, µM (titrated, usually from 45.8 µM), for the others: at the top dose activity change, negative = inhibition, hits mostly inhibitors; 0.1% of 46,000 active; AID 1963576;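 note: potency is the fitted concentration of half-maximal effect; plate controls were DMSO wells for no effect and tomatine positive control wells for full effect; nearly all actives have a fitted effect of over 65% in size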
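Adhesion/invasion was scored as fixed GFP-labeled SKOV3ip1 cell counts (488/509 nm), normalized to DMSO and tomatine controls. Cancer cells in serum-free medium, with four compound doses (0.36-46 umol/L), sat 2 hr at RT then 16 hr at 37 C on a 48 hr fibroblast/mesothelial/ECM culture.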
GALK inh – inhibitors of human galactokinase (GALK) | P51570 | recombinant GALK, Kinase-Glo ATP luminescence, 1 h | Potency, µM (highest dose often 57.5 µM), for the others: at the highest dose activity, negative = inhibition, most hits filed as inhibitors | 44,000 tested, under 10 active;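 note: plate controls were full GALK reaction for no effect and reaction lacking GALK for full effect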
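Reactions with and without enzyme served as controls. GALK at 5 nM phosphorylates 100 uM galactose using 35 uM ATP (HEPES pH 8.0, Mg2+) for 1 h at RT, with luminescence read 10 min after adding Kinase-Glo Plus.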
GPR32 ag – activates human resolvin D1 receptor GPR32 | O75388 | CHO-K1 GPR32 beta-arrestin PathHunter luminescence, 90 min; zero percent set by DMSO-only wells | activation, % at 76.9 µM | 2.5% of 48,000 active | AID 1346428;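 active = activation of at least 60% and not above a set upper limit, about 1 call in 100 departs from these limits; inconclusive = activation of 40% to 60%, or above that upper limit; inactive = activation under 40%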; note: 0% is about no effect
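PathHunter beta-arrestin recruitment in CHO-K1 cells stably expressing ProLink-tagged GPR32. Cells were exposed to compound for 90 min at 37 C, then chemiluminescence was read after 1 h detection at ambient temperature; DMSO served as basal control.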
PTAP-TSG101 blk – TSG101-PTAP interaction inhibition, HIV-1 budding; Potency, µM (titrated, usually from 115 µM), actives largely listed as inhibitors; Fluorescence polarization, FITC-PTAP peptide/Tsg101, 20 min; 44,000 tested, under 10 active; AID 1347069; note: potency is the fitted concentration of half-maximal effect; 0% is about no effect
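Compounds pinned into 10 uM Tsg101 binding domain, then 50 nM FITC-PTAP peptide added in pH 7.5 HEPES buffer; FP read after 20 min, room temperature. Total S+P intensity flags fluorescent compounds; active cut-off <25 µM, efficacy <60%.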
NTMT1 inh – inhibitors of human N-terminal methyltransferase NTMT1. NTMT1 MTase-Glo SAH luminescence, purified enzyme. Potency, µM (series often up to 114 µM), inactives show at the top dose activity change, negative = inhibition, most hits filed as inhibitors. 2.5% of 59,000 active. AID 1645870. Q9BV86;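 note: potency is the fitted concentration of half-maximal effect; plate controls were DMSO vehicle for no effect and no enzyme for full effect; nearly all actives have a fitted effect of over 65% in size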
B2AR arrestin ag – beta-arrestin recruitment by human beta2-adrenergic receptor ligands; P07550; HTLA Tango cells, beta-arrestin recruitment, luciferase luminescence, 18 h; Potency, µM (top dose mostly 46.1 µM), most hits filed as activators; 44,000 tested, under 10 active;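 note: potency is the fitted concentration of half-maximal effect; 0% = DMSO and full agonism = EC100 isoproterenol or metaproterenol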
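Tango cells expressing recombinant beta2-AR and beta-arrestin were treated with compounds (up to 46 microM titration) in DMEM with 1% FBS for 18 hr at 37 degrees C. Beta-arrestin recruitment drove tTA-dependent luciferase, read by luminescence; curves were fitted and classed.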
DYRK1A inh-1 – blocks recombinant human DYRK1A kinase activity. shares compounds with NTMT1 inh. recombinant DYRK1A, Kinase-Glo ATP depletion luminescence. Potency, µM (top dose mostly 76.9 µM), for the others: at the highest dose activity change, negative = inhibition, most hits filed as inhibitors. 80% of 100 active
CLK4 inh-1 – confirmation of human CLK4 kinase inhibitors, SAR round 2; Potency, µM (highest dose often 76.9 µM), without a hit: at the top dose activity, negative = inhibition, usual class: inhibitors; shares compounds with NTMT1 inh; 90% of 90 active; AID 493204; recombinant Clk4, Kinase-Glo ATP luminescence, 4.5 h
CLK4 inh-2 – blocks human CLK4 kinase in radiometric assay | Reaction Biology kinase assay, 10 uM ATP | AID 504421 | 100% of 65 active | shares compounds with NTMT1 inh | Potency, µM, hits mostly inhibitors; calls by dose curve
DYRK1A inh-2 – blocks human DYRK1A kinase in radiometric assay; shares compounds with NTMT1 inh; Reaction Biology kinase assay, 10 uM ATP; Potency, µM, actives largely listed as inhibitors; 90% of 65 active; AID 504424;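 active = compounds that showed inhibition of Dyrk1a and received a fitted potency; inactive = compounds that showed no inhibition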
CLK2 inh – inhibitors of human CLK2 kinase; Reaction Biology kinase assay, 10 uM ATP; AID 504427; shares compounds with NTMT1 inh; Potency, µM, most hits filed as inhibitors; 90% of 65 active;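 active = compound that inhibits Clk2 kinase in the dose series, with an IC50 potency reported; inactive = no inhibition seen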
CLK3 RBC – inhibitors of human CLK3 kinase; shares compounds with NTMT1 inh; Potency, µM, hits mostly inhibitors; 40% of 65 active; recombinant CLK3 kinase assay, 10 uM ATP;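 active = compounds that inhibited Clk3 enough in the ten-dose series to give a half-maximal potency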
Target sequence (P49761 whole entry, looked up): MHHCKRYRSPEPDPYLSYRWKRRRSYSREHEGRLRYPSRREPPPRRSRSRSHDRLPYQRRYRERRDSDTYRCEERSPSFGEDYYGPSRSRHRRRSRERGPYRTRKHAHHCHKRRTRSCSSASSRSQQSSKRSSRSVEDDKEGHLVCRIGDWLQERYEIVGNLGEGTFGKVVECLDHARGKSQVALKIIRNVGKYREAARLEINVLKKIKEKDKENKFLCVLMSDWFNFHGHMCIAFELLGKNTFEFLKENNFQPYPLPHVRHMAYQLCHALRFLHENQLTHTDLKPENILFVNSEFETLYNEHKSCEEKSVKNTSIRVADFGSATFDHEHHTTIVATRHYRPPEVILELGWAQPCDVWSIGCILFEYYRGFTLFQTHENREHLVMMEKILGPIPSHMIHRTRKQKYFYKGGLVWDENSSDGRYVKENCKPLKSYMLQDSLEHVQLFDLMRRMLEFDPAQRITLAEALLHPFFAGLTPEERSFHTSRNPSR
DYRK1B RBC – DYRK1B kinase inhibition; 80% of 65 active; AID 504429; Recombinant Dyrk1b kinase assay, 10 uM ATP; shares compounds with NTMT1 inh; Potency, µM, usual class: inhibitors;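 active = compounds whose dose response shows an inhibitor phenotype against the kinase Dyrk1b; inactive = compounds showing no inhibitor phenotype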
CLK1 inh – inhibitors of human CLK1 kinase. recombinant Clk1 kinase assay, 10 uM ATP. Potency, µM, most hits filed as inhibitors. shares compounds with NTMT1 inh. 90% of 65 active;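 active = compounds that block the splicing kinase Clk1 enough to give a fitted half-inhibition concentration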
Starred values were filed as active, the others as inactive; i = inactive; ? = inconclusive; . = no result shown. Only some compounds are listed: those with a hit (about 3.8% of all), similar ones and a draw of the others. Unless noted, calls come from the whole dose curve; as a rule, active = well fitted curve in the direction sought with a large enough effect; inconclusive = small, poorly fitted or top-dose-only effect, or another doubt; inactive = no such curve, though single readings can be large; an effect the other way counts as inactive or inconclusive.

SMILES | OvCa metastasis | GALK inh | GPR32 ag | PTAP-TSG101 blk | NTMT1 inh | B2AR arrestin ag | DYRK1A inh-1 | CLK4 inh-1 | CLK4 inh-2 | DYRK1A inh-2 | CLK2 inh | CLK3 RBC | DYRK1B RBC | CLK1 inh
COc1cccc(Nc2ncc3nc(-c4cn(C)c5ccccc45)c(=O)n(CCC#N)c3n2)c1 | . | . | . | . | . | . | . | ? | . | . | . | . | . | .
CCNC(=O)c1ccc(-c2ccc3ncnc(NCc4ccc(C)o4)c3c2)o1 | . | . | . | . | ? | . | . | 0.519µM* | 1.36* | 6.3µM* | 4.16µM* | i | 6.74µM* | 5.42µM*
Cn1c(=O)oc2cc(S(=O)(=O)NC(Cc3ccccc3)C(=O)NCc3ccc(F)cc3)ccc21 (stereo unspecified) | i | 10.6% | -6.1 | i | 8.7% | i | . | . | . | . | . | . | . | .
Cc1ccc(-c2ccc(=O)n(CC(=O)Nc3cccc(C#N)c3)n2)cc1 | i | 2.5% | 12.5 | i | 2.7% | i | . | . | . | . | . | . | . | .
COc1cc(N)c(Cl)cc1C(=O)OCCN1CCCCC1 | . | . | -4.2 | . | . | . | . | . | . | . | . | . | . | .
c1c[nH]c(CNc2ncnc3ccc(-c4ccoc4)cc23)n1 | . | . | . | . | 1.6% | . | 9.23µM* | . | . | . | . | . | . | .
CCOC(=O)c1ccc(-c2ccc3ncnc(NCc4cccs4)c3c2)o1 | . | . | . | . | . | . | 1.46µM* | . | 0.088* | 1.44µM* | 8.51µM* | i | 4.27µM* | 0.798µM*
CC(=O)c1ccc(-c2ccc3ncnc(NCc4ccc(C)o4)c3c2)o1 | . | . | . | . | ? | . | . | 0.292µM* | 0.564* | 5.83µM* | 6.85µM* | i | 10.2µM* | 6.98µM*
